# RE007 growth inh: less growth of the S. pombe RE007 Vpr strain | S. pombe RE007 Vpr strain, BacTiter-Glo ATP luminescence, 24 h | Potency, µM (highest dose often 92.2 µM), for the others: at the highest dose activity change, negative = less growth, actives largely listed as inhibitors | 360,000 tested, 0.21% active | AID 651644; active = well fitted falling curve with a large enough effect; inconclusive = small, poorly fitted or top-dose-only effect; inactive = no such curve, though single readings can be large or run the other way; also: % is scaled to controls: 0 for no effect and ±100 for the full control effect; nearly all actives have a fitted effect of over 50% in size
#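 Fission yeast RE007 carrying one integrated HIV-1 vpr copy, seeded at OD 0.01 in PMG+AL medium with 23 nL pinned compound. Grown 24 h at 30 degrees; viability read by BacTiter-Glo luminescence after 5 min.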
# SARS PLpro yeast: SARS-CoV PLP inhibition in yeast; AID 485353; S. cerevisiae expressing SARS-CoV PLpro, growth rescue; 330,000 tested, 0.19% active; Potency, µM (highest dose often 32.9 µM), without a hit: at the top dose activity, positive = growth rescue, hits mostly activators; calls by dose curve; also: 0% is about no effect; nearly all actives have a fitted effect of over 55% in size
# LmPK inhibitor: blocks Leishmania mexicana pyruvate kinase activity. Q27686. purified LmPK, Kinase-Glo ATP luminescence, 1 h. Potency, µM (highest dose often 57.5 µM), without a hit: top-dose activity change, negative = inhibition, actives largely listed as inhibitors. 290,000 tested, 0.37% active; also: % is scaled to controls: 0 for no effect and ±100 for the full control effect
# Target sequence (Q27686 whole entry, looked up): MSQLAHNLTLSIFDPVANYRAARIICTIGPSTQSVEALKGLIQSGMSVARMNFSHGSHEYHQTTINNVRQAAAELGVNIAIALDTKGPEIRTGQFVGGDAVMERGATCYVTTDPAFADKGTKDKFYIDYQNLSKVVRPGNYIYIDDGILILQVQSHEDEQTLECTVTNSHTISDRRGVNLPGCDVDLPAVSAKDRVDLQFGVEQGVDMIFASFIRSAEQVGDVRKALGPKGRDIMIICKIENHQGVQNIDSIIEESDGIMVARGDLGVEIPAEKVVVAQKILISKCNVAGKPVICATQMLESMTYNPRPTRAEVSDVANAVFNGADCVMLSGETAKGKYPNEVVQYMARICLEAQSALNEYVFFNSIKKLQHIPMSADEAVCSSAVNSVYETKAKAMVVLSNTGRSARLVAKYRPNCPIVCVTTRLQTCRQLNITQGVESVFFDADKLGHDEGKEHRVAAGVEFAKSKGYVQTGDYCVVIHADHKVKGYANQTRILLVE
#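 Purified LmPK (0.1 nM) with 0.5 mM PEP and 0.1 mM ADP in imidazole buffer pH 7.2 with MgCl2/KCl, 1 h at room temperature. ATP formed was read by luciferase luminescence and normalized to no-enzyme and uninhibited controls.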
# AMA1 RON2 block: AMA1-RON2 (P. falciparum) interaction inhibition; 360,000 tested, 0.2% active; Potency, µM (titrated, usually from 58.2 µM), without a hit: at the top dose activity change, negative = inhibition, hits mostly inhibitors; AlphaScreen AMA1-biotinylated RON2 peptide binding;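 also: 0% = vehicle wells and -100% = peptide control; nearly all actives have a fitted effect of over 45% in size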
#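 AMA1 (3D7) with his tag at 25 nM final met compounds first, then biotinylated RON2 peptide at 25 nM; detection used donor plus acceptor beads, 10 µg/mL apiece, read by AlphaScreen after 30 min at room temperature.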
# Tb PYK inh: inhibitors of Trypanosoma brucei pyruvate kinase; TbPYK enzyme, Kinase-Glo Plus ATP luminescence, 45 min; Potency, µM (series often up to 76.8 µM), without a hit: at the highest dose activity, negative = inhibition, most hits filed as inhibitors; 410,000 tested, 0.12% active; AID 624173; also: % is scaled to controls: 0 for no effect and ±100 for the full control effect; nearly all actives have a fitted effect of over 50% in size
#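 Assay buffer: 50 mM TEA pH 7.2, 100 mM KCl, 10 mM MgCl2, 0.05% BSA, 0.01% Tween-20. Pyruvate kinase from T. brucei plus substrate met compound, then ADP (130 uM final). Luminescence was read post 45 min RT.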
# Active calls of the source: *; u = inconclusive; x = no result shown; [ ] = remark or other dose. Hits are enriched below; roughly 0.81% of the tested compounds scored in any of these assays. Unless noted, calls follow the shape of the dose curve; as a rule, active = well fitted curve in the direction sought with a large enough effect; inconclusive = small, poorly fitted or top-dose-only effect, or another doubt; inactive = no such curve, though single readings can be large; an effect the other way counts as inactive or inconclusive. Potency is read from the fitted curve at half-maximal effect.
SMILES,RE007 growth inh,SARS PLpro yeast,LmPK inhibitor,AMA1 RON2 block,Tb PYK inh
C=CCNC1=C(Cl)C(=O)c2ccccc2C1=O,20µM*,-12.9%,-11.6%,17.8µM*,-0.8%
O=C1C=CC(=O)N1c1ccc(Nc2ccccc2)cc1,11.2µM*,x,x,0.0%,u
COc1ccc(/C=C/C(=O)Nc2ccc3nc4c(c(Nc5ccc(OC)c(OC)c5)c3c2)CCCC4)cc1,x,x,x,x,1.8%
CSc1ccc(C2c3c(oc4ccc(F)cc4c3=O)C(=O)N2c2ccc(C)cn2)cc1 (configuration not stated),x,x,x,x,6.3%
COc1cc(/C=N/n2c(-c3ccccc3)n[nH]c2=S)cc(OC)c1O,7.9%,0.6%,-11.8%,84.3%,u
COC(=O)c1sccc1NC(=O)Nc1cccc(OC)c1,31.6µM*,-11.3%,-16.7%,0.9%,-22.2%
Cc1c(N)c(C(C)(C)C)cc(C(C)(C)C)c1[N+](=O)[O-],31.6µM*,9.7%,-2.7%,u,-0.1%
COc1ccc(CCNC[C@H](O)COc2cccc(C)c2)cc1OC,x,x,x,x,0.0%
COC(=O)c1cc2c(cc1[N+](=O)[O-])OCO2,10.7%,3.5%,-9.5%,0.0%,0.2%
NCCCCC(NC(=O)C1CCCN1C(=O)C1CSSCC(N)C(=O)NC(Cc2ccccc2)C(=O)NC(Cc2ccccc2)C(=O)NC(CCC(N)=O)C(=O)NC(CC(N)=O)C(=O)N1)C(=O)NCC(N)=O (configuration not stated),x,x,x,x,4.5%
COc1cccc(NC(=O)/C=C/c2ccco2)c1,u,-4.1%,15.8µM*,-3.5%,-15.7%
COc1cc(/C=N/n2c(-c3ccccc3)n[nH]c2=S)ccc1O,-6.6%,0.8%,u,75.7%,6.31µM*
Cc1cccc(C)c1NC(=O)CN1CCCCCC1,x,x,x,x,9.7%
O=C(Nc1nc2cc3c(cc2s1)OCCO3)c1ccco1,u,-13.4%,-26.8%,-5.3%,-17.6%
c1ccc(Nc2ccc(Nc3ccccc3)cc2)cc1,-17.4%,-6.3%,x,15.8µM*,1.5%
O=C(Nc1cccc(C(F)(F)F)c1)c1cccnc1N1CCN(c2ccccc2)CC1,0.6%,-34.0%,2.4%,29.9µM*,1.7%
S=c1[nH]c(-c2ccccc2)cn1/N=C/c1ccc(Br)cc1,4.3%,14.3%,0.1%,111.8%,-31.9%
COc1cc(OC)cc(C(=O)O/N=C(\N)c2cccc(C)c2)c1,-15.9%,-0.5%,1.2%,33.6%,4.3%
CCOC(=O)C1CCCN(C2=C(NS(=O)(=O)c3ccc(Br)cc3)C(=O)c3ccccc3C2=O)C1 (configuration not stated),-7.6%,u,-3.2%,12.6µM*,-13.6%
Oc1ccc(/C=N/n2c(-c3ccccc3)n[nH]c2=S)cc1Br,0.4%,-7.2%,u,97.2%,0.9%
COc1cccc(NC(=O)c2ccc3c(c2)OCCO3)c1,u,-33.2%,25.1µM*,2.7%,-17.2%
Cc1ccccc1NC1=C/C(=N\S(=O)(=O)c2cccs2)c2ccccc2C1=O,u,-28.4%,u,8.91µM*,-13.2%
Oc1c(Cl)cc(Cl)cc1C=Nc1cc(C(F)(F)F)ccc1N1CCc2ccccc2C1,x,-9.1%,15.8µM*,6.2%,u
N/C(=N\OC(=O)c1ccc(Br)o1)c1ccccn1,u,-20.8%,12.6µM*,46.3%,-21.5%
Nc1nc(N)c(-c2ccccc2)s1,x,x,x,x,-5.0%
SMILES,RE007 growth inh,SARS PLpro yeast,LmPK inhibitor,AMA1 RON2 block,Tb PYK inh
O=C(/C=C/c1ccco1)Nc1ccccn1,-23.4%,-38.1%,14.1µM*,-17.5%,-20.6%
CN1\C(=C/C=C/C=C/C=[N+](C)C)C(C)(C)c2ccccc21,u,-9.0%,10µM*,22.4µM*,u
Nc1[nH]c(C(=O)c2ccccc2)c(-c2ccncc2)c1C(=O)NCCc1c[nH]c2ccccc12,0.1%,x,x,26.8%,-0.7%
COC(=O)c1sccc1NC(=O)c1cccc(OC)c1,-10.2%,-9.2%,1.4%,43.7%,-14.6%
CCOc1ccc(C2=C(C(=O)CC)Sc3nncn3N2C(=O)CC)cc1,x,x,x,x,2.3%
Cc1cccc(N2CCN(C(=O)CCCn3c(=O)[nH]c4ccsc4c3=O)CC2)c1C,x,x,x,x,-6.1%
CCCC[C@]12Cc3ccccc3C(O1)c1c(c3ccccc3oc1=O)O2,x,1.4%[6.58 µM],-9.6%[11.5 µM],x,x
C/C(=N/OC(=O)c1ccc(C)cc1)c1cccs1,u,-20.3%,10µM*,0.0%,u
CCOC(=O)N1CCN(C2=C(NS(=O)(=O)c3ccc(NC(C)=O)cc3)C(=O)c3ccccc3C2=O)CC1,-20.6%,1.6%,-5.1%,-26.2%,-14.0%
CCOC(=O)[C@]12CCCC=C1N(Cc1ccccc1)C(=O)[C@H](CC(=O)N1CCN(C(=O)C3CC3)CC1)C2,u,x,x,2.6%,x
CSc1cccc(NC(=O)/C=C/c2ccco2)c1,-25.2%,-6.5%,1.5%,-1.9%,-13.1%
C[C@H](CN1CCCC1)C(=O)c1ccc(C(F)(F)F)cc1,x,x,x,x,0.0%
CC[N+]1(CC)CCC(=C(c2ccccc2)c2ccccc2)C1C (configuration not stated),x,x,x,x,3.9%
CCOc1cc2sc(N3CCC(C(=O)Nc4ccccc4Cl)CC3)nc2cc1Br,x,x,x,x,4.1%
Cc1cc(-c2n[nH]c(=S)n2/N=C/c2sccc2C)n[nH]1,2.1%,u,-13.9%,45.7%,7.08µM*
CC(C)OCCCNC1=C(Cl)C(=O)c2ccccc2C1=O,u,0.4%,-6.2%,20µM*,-6.4%
O=C(c1ccccc1)c1cc(Cl)ccc1N1C(=O)C=CC1=O,25.1µM*,-4.9%,u,-12.1%,4.47µM*
COc1ccc(CCNC(=O)c2ccc3c(c2)N(Cc2ccc(F)cc2)C(=O)CS3)cc1OC,x,x,x,x,2.3%
CCc1ccc2oc(-c3cc(N)ccc3O)nc2c1,u,11.7%,u,82.2%,-20.6%

# Screening results (PubChem BioAssay)
